Hits are enriched below; roughly 1.9% of the tested compounds scored in any of these assays.
NCF1 inh – inhibitors of human p47phox binding; P14598; 220,000 compounds, 0.53% hits; AID 1274; p47phox/p22phox peptide binding, fluorescence polarization, 2 h; inhibition, % at 24.7 µM;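 active means inhibition above about 30%, limit read from the data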
ZTA DNA inh – blocks Epstein-Barr virus ZTA, an EBNA-1 counter-screen | P03206 | ZTA-DNA binding, fluorescence polarization | inhibition, % at 11 µM | 320,000 compounds, 0.15% hits | AID 2234; in the data active means inhibition above about 33%
EBNA-1 inhibitor – blocks EBNA-1 binding to DNA. AID 1950. inhibition, % at 14.8 µM. 300,000 compounds, 0.34% hits. EBNA-1 DNA binding, fluorescence polarization; in the data active means inhibition above about 28%
aDG glyco up – increases alpha dystroglycan glycosylation. Pro5-aDG cells, alpha-DG glycosylation AlphaScreen (IIH6); 0% Pro5, 100% B10-LARGE cell signal. activation, % at 10 µM. 360,000 compounds, 0.22% hits;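 active means activation of at least 8% versus controls, or a plate z-score of at least 8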;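 further: Pro5 are CHO cells carrying HIG-tagged alpha-DG that lacks glycosylation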
NR1D1 modulator – modulates human Rev-erb alpha binding to DNA | activity, % at 10 µM | 370,000 compounds, 0.79% hits | Rev-erbα–FITC-DNA binding, fluorescence polarization, 90 min | P20393 | AID 1259318;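 active means activity above about 14%, limit read from the data; passing the limit was not always enough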
Target sequence (P20393 whole entry, looked up): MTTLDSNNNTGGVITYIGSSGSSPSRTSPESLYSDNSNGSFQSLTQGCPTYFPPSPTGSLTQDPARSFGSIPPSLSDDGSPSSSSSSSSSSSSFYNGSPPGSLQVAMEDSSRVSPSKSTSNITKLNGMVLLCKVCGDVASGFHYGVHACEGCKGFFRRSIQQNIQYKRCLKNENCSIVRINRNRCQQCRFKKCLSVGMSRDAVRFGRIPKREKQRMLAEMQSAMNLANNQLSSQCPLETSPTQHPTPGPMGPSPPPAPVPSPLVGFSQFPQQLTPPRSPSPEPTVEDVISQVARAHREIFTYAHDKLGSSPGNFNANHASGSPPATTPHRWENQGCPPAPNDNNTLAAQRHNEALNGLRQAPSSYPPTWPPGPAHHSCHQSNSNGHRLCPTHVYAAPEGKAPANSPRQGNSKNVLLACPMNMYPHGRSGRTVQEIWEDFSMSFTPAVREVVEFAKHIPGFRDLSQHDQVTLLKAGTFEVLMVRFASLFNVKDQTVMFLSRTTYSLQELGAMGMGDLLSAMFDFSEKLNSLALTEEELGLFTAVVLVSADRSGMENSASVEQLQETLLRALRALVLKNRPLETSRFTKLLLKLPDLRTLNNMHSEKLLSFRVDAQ
PG9 binder – PG9 antibody binding by small molecule; TR-FRET gp120-PG9 antibody binding; inhibition, % at 6.7 µM; 360,000 compounds, 0.43% hits; AID 624416; in the data active means inhibition above about 8.5%
Rev-erbA confirm – Rev-erb alpha (human) modulation, hit confirmation; shares compounds with NR1D1 modulator; Rev-erb alpha FITC-DNA binding, fluorescence polarization, 90 min; activation, % at 25 µM; 3,000 compounds, 61% hits;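 active means activation at or above a set limit, or at least 3 SD above the negative control mean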
RORg DNA counter – RORgamma DNA-binding activity, dose-response counter-screen; shares compounds with NR1D1 modulator; purified RORgamma protein-FITC-DNA binding, fluorescence polarization; IC50, µM; 910 compounds, 8% hits;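 active means Compounds whose fitted half-maximal concentration for disrupting protein-DNA binding is below 10 micromolar; the record names Rev-erb in its text, so the target is in doubt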
Numbers stand for hits; i = inactive; nt = no result given.

SMILES	NCF1 inh	ZTA DNA inh	EBNA-1 inhibitor	aDG glyco up	NR1D1 modulator	PG9 binder	Rev-erbA confirm	others
CCOC(=O)c1sc2nc(C)nc(NC3CCC(O)CC3)c2c1C (stereo not given)	nt	i	i	i	24.2	i	i
O=C(CSc1nnc(SCc2cccc3ccccc23)s1)c1ccc(F)cc1	nt	nt	nt	nt	i	nt	nt
Cc1cnn(-c2ccccc2)c1NC(=O)COCc1ccccc1	nt	nt	nt	nt	i	nt	nt
COc1ccccc1-n1cc(-c2ccc(Br)cc2)[nH]c1=S	nt	i	i	i	i	i	nt
O=c1c2cc(Br)ccc2[nH]c(=S)n1Cc1ccccc1	nt	i	i	i	39	i	18
CCCn1c(N)c(C(=O)CSc2nc3ncc(Cl)cc3[nH]2)c(=O)n(C)c1=O	nt	i	nt	i	66	i	17
C[C@H]1C2CC(OC(=O)NCCCc3ccccc3)C(C2)[C@H]2CCCCN21 (stereo not given in full)	nt	nt	nt	nt	i	nt	nt
CCOC(=O)Cc1csc(/N=C/c2c(O)n(-c3ccc(C)c(C)c3)c(=O)c3ccccc23)n1	i	i	i	i	23	i	i
Cc1ccc(N(Cc2cc3ccc(C)cc3[nH]c2=O)S(=O)(=O)c2ccccc2)cc1	nt	i	i	i	34	i	19
COc1ccccc1N1CCN(S(=O)(=O)c2ccc([N+](=O)[O-])cc2)CC1	nt	nt	nt	i	i	i	nt
CCOC(=O)c1c(-c2ccccc2)csc1NC(=O)c1cccc(N2C(=O)CCC2=O)c1	i	i	i	i	26.0	i	i
Cn1c(/C(C#N)=C(\O)c2cc(Cl)sc2Cl)nc2ccccc21	nt	i	i	i	i	i	nt
CSc1ccc(SC2CN(Cc3ccc(C)cc3)S(=O)(=O)C2)cc1 (stereo not given)	nt	nt	nt	nt	25	i	28	RORg DNA counter=i
O=C(Nc1ccc(F)cc1)Nc1c(-c2ccc(F)cc2)nc2ncccn12	nt	nt	nt	nt	i	nt	nt
Cc1cccc(CSC2=CS(=O)(=O)c3ccccc3N2)c1	i	i	i	i	i	i	nt
COc1ccc(S(=O)(=O)N2CCCCCC2)cc1C(=O)Nc1ccccn1	nt	i	i	i	46	i	i
O=C1c2cnc3nc(SCc4cccc(Cl)c4)nn3c2CC2c3ccccc3CCN12 (stereo not given)	i	i	i	i	34	i	i
COc1ccccc1NC(=O)c1sc2ncn(Cc3ccc(C)cc3)c(=O)c2c1C	i	i	i	i	46.0	i	i
O=C(COC(=O)c1ccc2ccccc2c1O)Nc1ccccc1	nt	nt	nt	i	59	i	28
COc1ccc(NC(=O)c2oc3ccccc3c2NC(=O)COc2ccccc2OC)c(OC)c1	i	i	i	i	42	i	31
Cc1nn(C)c(C)c1N1C(=O)c2cccc3c(Br)ccc(c23)C1=O	i	i	i	i	i	i	nt
COc1ccc(N2CCN(CCNS(=O)(=O)c3ccc(F)cc3)CC2)cc1	nt	nt	nt	nt	i	nt	nt
O=C(OCC(=O)c1c[nH]c2ccccc12)c1cc(Br)ccc1O	i	i	i	i	42	i	41	RORg DNA counter=i
Cc1ccc(-n2c(N)c(C#N)c(-c3ccccc3)c(C#N)c2=O)cc1	i	i	i	i	21.6	i	61.6	RORg DNA counter=i
C[C@H]1[C@@H](OC(=O)Nc2cc(Cl)ccc2Cl)CC[C@@]23CCCN2C(=O)CCC[C@@H]13	nt	nt	nt	nt	i	nt	nt
SMILES	NCF1 inh	ZTA DNA inh	EBNA-1 inhibitor	aDG glyco up	NR1D1 modulator	PG9 binder	Rev-erbA confirm	others
COc1ccccc1Nc1nc2cc(C)ccc2cc1C#N	i	i	i	i	96	i	i
COc1ccc(C(=O)N[C@@H]2CC[C@@]34CCCN3C(=O)CCC[C@H]4[C@H]2C)cc1	nt	nt	nt	nt	i	nt	nt
Cc1ccc(OCCOc2ccc(Cl)cc2Cl)c(Br)n1	nt	nt	nt	nt	i	nt	nt
Cc1cc(=O)oc2cc(NC(=O)c3ccccc3C(=O)O)ccc12	nt	i	i	i	i	i	nt
CN(C)S(=O)(=O)c1cccc(C(=O)N/N=C\c2ccnc3ccccc23)c1	nt	nt	nt	nt	i	nt	nt
Cc1cc(N=Cc2c(O)n(-c3ccc(C)c(C)c3)c(=O)c3ccccc23)no1	i	nt	nt	nt	i	i	nt
Cn1c(/C(C#N)=C(\O)c2ccc(Br)s2)nc2ccccc21	nt	i	i	i	39	i	i
COc1ccc(C2C(C(=O)Nc3cc(OC)ccc3OC)CCC(=O)N2c2ccc(OC)cc2)cc1 (stereo not given)	nt	nt	nt	nt	i	nt	nt
Cc1ccc(C)c(N2CCN(S(=O)(=O)c3ccc(-c4ccc(=O)[nH]n4)o3)CC2)c1	nt	i	i	i	33	i	i
O=C(O)CNS(=O)(=O)c1ccc(Br)s1	i	i	i	i	i	i	nt
CCCn1c(NC(=O)c2ccc(F)cc2)nc2ccccc21	i	i	i	i	26	i	i
COc1ccc(C)c2sc(=NC(=O)C(C)C)n(C)c12	i	i	i	i	158	i	11
O=C(COC(=O)c1ccc2ccccc2c1O)NCC(F)(F)F	i	i	i	i	i	i	nt
C#CCCN([C@@H](CC(C)C)C(=O)OC)S(=O)(=O)c1ccccc1Br	nt	nt	nt	nt	i	nt	nt
COC(=O)CCC(=O)c1oc2ccc(Cl)cc2c1NC(=O)CCCN1C(=O)c2ccccc2C1=O	i	i	i	i	41	i	28
COc1cc2sc3ccc(-c4ccc(N(C)C)nc4)cc3c(=O)c2cc1OC	nt	i	i	nt	i	i	nt
O=C(Nc1ccccc1)c1ccc(N2CCN(c3ccccc3)CC2)c(S(=O)(=O)N2CCOCC2)c1	i	i	i	i	61	i	29
O=C(Nc1nccs1)c1ccc(CSc2ccccc2)o1	nt	i	i	i	i	i	nt
O=C(Nc1cccc(Cl)c1)O[C@@H]1CC[C@@]23CCCN2C(=O)CCC[C@H]3C1	nt	nt	nt	nt	i	nt	nt
CC1(Cc2ccccc2Cl)C(=O)Nc2ccc(OC(F)(F)F)cc21 (stereo not given)	nt	nt	nt	i	36	i	45	RORg DNA counter=i
COc1ccc(-c2ccc3sc4ccccc4c(=O)c3c2)cn1	nt	i	i	i	58	i	61	RORg DNA counter=i
COc1ccc(-c2cc3nc[nH]c(=O)c3s2)cc1	i	i	i	i	42	i	i
